Assay results reported in PubChem BioAssay (NCI).
This is part of a sample that, as a whole, favours compounds with a hit. Of some 83,000 tested, about 20% had one in any assay.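 Single-concentration screen, 48 h exposure, 96-well plates. Endpoint: percent growth. Below 10 = active.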 Calls of active or inactive are those of the source.

Experiments:
Assay in all cases: NCI-60 one-dose screen, 48 h (100 = growth as untreated, 0 = no growth, -100 = all killed)
Conditions in all cases: 10 µM unless noted
HCT-15 colon = system: HCT-15 colon
HT29 colon = system: HT29 colon
SNB-19 CNS = system: SNB-19 CNS
U251 CNS = system: U251 CNS
PC-3 prostate = system: PC-3 prostate
SK-MEL-5 melanoma = system: SK-MEL-5 melanoma
UACC-62 melanoma = system: UACC-62 melanoma
LOX IMVI melanoma = system: LOX IMVI melanoma
SK-MEL-28 melanoma = system: SK-MEL-28 melanoma
SNB-75 CNS = system: SNB-75 CNS

Measured: growth

Clc1cccc(NCOOC2(OOCNc3cccc(Cl)c3)CCCCCC2)c1
inactive: HCT-15 colon 93.2% | HT29 colon 102% | SNB-19 CNS 93.2% | U251 CNS 101% | PC-3 prostate 91.2% | SK-MEL-5 melanoma 93.7% | UACC-62 melanoma 102% | SK-MEL-28 melanoma 107%
active: LOX IMVI melanoma -85.2%

COC(=O)CCC1=C(C)c2cc3[n-]c(cc4nc(cc5[n-]c(cc1n2)c(CCC(=O)OC)c5C)C=C4C)cc3C.[Cd+2]
active: SK-MEL-5 melanoma -7.46%
inactive: HCT-15 colon 35.5% | HT29 colon 28.8% | SNB-19 CNS 73.9% | U251 CNS 61% | PC-3 prostate 33.9% | UACC-62 melanoma 24.1% | LOX IMVI melanoma 44.3% | SK-MEL-28 melanoma 68.8%

COc1ccc(C/C(C)=C(\c2ccc(OCCN3CCOCC3)cc2)c2ccc(OC(=O)Cc3ccccc3)cc2)cc1
active: HCT-15 colon -23.7% | HT29 colon -89.7% | U251 CNS -97.3% | PC-3 prostate -1% | SK-MEL-5 melanoma -91.9% | UACC-62 melanoma -87.7% | LOX IMVI melanoma -94.1% | SK-MEL-28 melanoma -80.6%
inactive: SNB-19 CNS 13.8%

NC(=O)C(Br)c1ccccc1 (stereo not given)
inactive: HCT-15 colon 58% | HT29 colon 86.2% | SNB-19 CNS 90.6% | U251 CNS 86.8% | PC-3 prostate 94.3% | SK-MEL-5 melanoma 82.9% | UACC-62 melanoma 88% | LOX IMVI melanoma 56.8% | SK-MEL-28 melanoma 97.2%

O=C1C=C2C(=CCOC2O)O1 (stereo not given)
inactive: SNB-19 CNS 84.1% | U251 CNS 74.8% | PC-3 prostate 33.9% | SK-MEL-5 melanoma 78.7% | SK-MEL-28 melanoma 37.7%
active: HCT-15 colon -8.81% | HT29 colon -24.3% | UACC-62 melanoma -14.2% | LOX IMVI melanoma 1.42%

O=C(c1cccc(O)c1O)c1cn(Cc2ccc(F)cc2)c2cccc(O)c12
inactive: HCT-15 colon 27.8% | SNB-75 CNS 55.3% | SNB-19 CNS 37.3% | U251 CNS 31% | PC-3 prostate 39.2% | SK-MEL-5 melanoma 25.4% | LOX IMVI melanoma 29.3% | SK-MEL-28 melanoma 39.2%
active: UACC-62 melanoma 9.18%

Cc1c(NS(=O)(=O)c2ccccc2)ccc([N+](=O)[O-])c1Cl
inactive: HCT-15 colon 64.9% | SNB-75 CNS 75.4% | SNB-19 CNS 61.7% | U251 CNS 63.5% | PC-3 prostate 56.2% | SK-MEL-5 melanoma 25.8% | UACC-62 melanoma 31.2% | SK-MEL-28 melanoma 70.5%

Brc1ccc2c(c1)c(-c1nc(-c3c[nH]c4ncccc34)cs1)cn2CCN1CCCCC1
inactive: HCT-15 colon 20.8% | SNB-75 CNS 67.7% | SNB-19 CNS 90% | PC-3 prostate 51.4% | SK-MEL-5 melanoma 68.2% | UACC-62 melanoma 78.2% | LOX IMVI melanoma 65.4% | SK-MEL-28 melanoma 106%

COC(=O)[C@@H](C)C[C@H](Cc1ccccc1)NC(=O)c1nc([C@@H](C[C@H](C(C)C)N(C)C(=O)[C@@H](NC(=O)[C@H]2C[C@H](O)CCN2C)C(C)C)OC(C)=O)sc1C(C)C
active: HCT-15 colon 2.8% | SNB-75 CNS -9.05% | U251 CNS 7.85% | SK-MEL-5 melanoma -24% | LOX IMVI melanoma 8.19%
inactive: SNB-19 CNS 16.5% | PC-3 prostate 21.5% | UACC-62 melanoma 31.3% | SK-MEL-28 melanoma 44.8%

CCn1c2ccccc2c2cc(C(=O)c3cccc4c3CCCN4)ccc21
inactive: HCT-15 colon 104% | SNB-75 CNS 91.6% | SNB-19 CNS 97.6% | U251 CNS 106% | PC-3 prostate 108% | UACC-62 melanoma 92.2% | LOX IMVI melanoma 94.4% | SK-MEL-28 melanoma 103%

Oc1c(CCl)cc(Cl)cc1CCl
inactive: HCT-15 colon 109% | SNB-75 CNS 95.8% | SNB-19 CNS 107% | U251 CNS 110% | PC-3 prostate 93.9% | SK-MEL-5 melanoma 104% | UACC-62 melanoma 116% | LOX IMVI melanoma 93.8% | SK-MEL-28 melanoma 126%

O=NN1CCCc2cccc(O)c21
inactive: HCT-15 colon 27.2% | SNB-75 CNS 21.8% | SNB-19 CNS 31% | U251 CNS 21.9% | PC-3 prostate 51.8% | SK-MEL-5 melanoma 19.9% | UACC-62 melanoma 26.7% | LOX IMVI melanoma 23.9% | SK-MEL-28 melanoma 67.2%

Nc1ccc(-c2nc3cc(F)ccc3[se]2)cc1F
inactive: HCT-15 colon 52.8% | SNB-75 CNS 76.6% | SNB-19 CNS 95.3% | U251 CNS 87.2% | PC-3 prostate 74.3% | SK-MEL-5 melanoma 82.1% | UACC-62 melanoma 71.9% | LOX IMVI melanoma 88.2% | SK-MEL-28 melanoma 115%

CCc1ccccc1[C@@H]1C[C@]2(C)CCO[C@@H]2OO1
inactive: HCT-15 colon 107% | SNB-75 CNS 84.7% | SNB-19 CNS 93.6% | U251 CNS 99.2% | PC-3 prostate 100% | SK-MEL-5 melanoma 102% | UACC-62 melanoma 99.9% | LOX IMVI melanoma 99.9% | SK-MEL-28 melanoma 110%

COC(=O)[C@@H](C)C[C@H](Cc1cn(C)c2ccccc12)NC(=O)c1csc([C@@H](C[C@H](C(C)C)N(C)C(=O)[C@@H](NC(=O)[C@H]2CCCCN2C)C(C)C)OC(C)=O)n1
active: HCT-15 colon 9.96% | SK-MEL-5 melanoma -38.4%
inactive: SNB-75 CNS 59% | SNB-19 CNS 35.6% | U251 CNS 15.4% | PC-3 prostate 24.3% | UACC-62 melanoma 47.8% | SK-MEL-28 melanoma 60.6%

C/C1=C/C(=O)O[C@@H]2C[C@@H](CC[C@H](C)/C=C\C=C\CC1)O[C@@](O)([C@@H]1CSC(=O)N1CO)C2
active: SNB-75 CNS -41.5% | LOX IMVI melanoma 7.38% | SK-MEL-28 melanoma -31.7%
inactive: HCT-15 colon 46.6% | SK-MEL-5 melanoma 29.5% | UACC-62 melanoma 29.2%

COC(=O)C1OC(Oc2ccc(N(CCCl)CCCl)cc2)C(OC(C)=O)C(OC(C)=O)C1OC(C)=O (stereo not given)
inactive: HCT-15 colon 83.3% | SNB-75 CNS 59.2% | SNB-19 CNS 92.6% | PC-3 prostate 78% | SK-MEL-5 melanoma 92.1% | UACC-62 melanoma 79.6% | LOX IMVI melanoma 77.2% | SK-MEL-28 melanoma 83.5%

CCn1cnc2c(Nc3cccc(Cl)c3)nc(N[C@@H]3CCCC[C@@H]3N)nc21
inactive: UACC-62 melanoma 10.2% | SK-MEL-28 melanoma 22.8%
active: HCT-15 colon 6.27% | SNB-75 CNS -5.9% | SNB-19 CNS 7.42% | U251 CNS 6.89% | PC-3 prostate 4.71% | SK-MEL-5 melanoma -26.5% | LOX IMVI melanoma -8.41%

C/C=C(\C)C(=O)O[C@@H]1C(O)[C@H]2OC(COC(=O)CCC(=O)CCCCCC[C@H](CCCCC)O[C@@H]3OC(C)[C@H](OC(C)=O)C(O)[C@H]3O2)[C@H]1OC(=O)/C=C/c1ccccc1 (stereo not given in full)
inactive: HCT-15 colon 13% | SNB-19 CNS 34.7% | PC-3 prostate 21.3% | SK-MEL-28 melanoma 18.5%
active: SNB-75 CNS 1.65% | U251 CNS 8.26% | SK-MEL-5 melanoma -79.1% | UACC-62 melanoma -46.8% | LOX IMVI melanoma -49.9%

COc1cc([C@@H]2c3cc4c(cc3[C@H](OC(C)=O)[C@H]3COC(=O)[C@@H]23)OCO4)cc(OC)c1OC
active: SNB-75 CNS 4.62% | U251 CNS 8.16% | SK-MEL-5 melanoma -20.9%
inactive: HCT-15 colon 11.8% | PC-3 prostate 15% | UACC-62 melanoma 18.5% | SK-MEL-28 melanoma 48.6%

Nc1c(F)cc(-c2nc3cc(F)ccc3[se]2)cc1F
inactive: HCT-15 colon 22% | SNB-75 CNS 92.2% | SNB-19 CNS 104% | U251 CNS 93.6% | PC-3 prostate 72.1% | SK-MEL-5 melanoma 56.1% | UACC-62 melanoma 66.5% | LOX IMVI melanoma 89.3% | SK-MEL-28 melanoma 116%

COc1cc([N+](=O)[O-])c2nc(C)ccc2c1[N+](=O)[O-]
inactive: HCT-15 colon 92.9% | SNB-75 CNS 109% | SNB-19 CNS 95.2% | U251 CNS 90% | PC-3 prostate 93.9% | SK-MEL-5 melanoma 93.6% | UACC-62 melanoma 86.7% | LOX IMVI melanoma 71.5% | SK-MEL-28 melanoma 103%

O=C(N/N=C\c1ccc(N(CCCl)CCCl)cc1)c1cccc([N+](=O)[O-])c1
inactive: HCT-15 colon 98.7% | SNB-75 CNS 60% | SNB-19 CNS 77.3% | U251 CNS 73.9% | PC-3 prostate 89.1% | SK-MEL-5 melanoma 93.9% | UACC-62 melanoma 77.9% | LOX IMVI melanoma 83.4% | SK-MEL-28 melanoma 108%

CCCCN1CCCC[C@@H]1C(=O)N[C@H](C(=O)N(C)[C@H](C[C@@H](OC(C)=O)c1nc(C(=O)NC2CCC(C(=O)OC)CC2)cs1)C(C)C)C(C)C (stereo not given in full)
active: SNB-75 CNS -4.95%
inactive: HCT-15 colon 30.9% | SNB-19 CNS 24% | U251 CNS 15.5% | PC-3 prostate 29.1% | SK-MEL-5 melanoma 38.4% | UACC-62 melanoma 33.3% | LOX IMVI melanoma 35.6% | SK-MEL-28 melanoma 72.1%

O=[N+]([O-])c1cnc[nH]1
inactive: HCT-15 colon 112% | SNB-75 CNS 93.1% | SNB-19 CNS 104% | U251 CNS 99.6% | PC-3 prostate 96.5% | SK-MEL-5 melanoma 106% | UACC-62 melanoma 96.3% | LOX IMVI melanoma 97.8% | SK-MEL-28 melanoma 114%

CCNc1nc(Cl)nc(NCC)n1
inactive: HCT-15 colon 112% | SNB-75 CNS 93.6% | SNB-19 CNS 93% | U251 CNS 104% | PC-3 prostate 89.9% | SK-MEL-5 melanoma 98.2% | UACC-62 melanoma 102% | SK-MEL-28 melanoma 115%

O=C(CC1(O)C(=O)N(Cc2ccccc2)c2ccc(Br)cc21)c1ccc(C(=O)NCC2CCC3(CC2)OOC2(CCCCC2)OO3)cc1 (stereo not given)
active: HCT-15 colon 2.73% | U251 CNS -85.4% | PC-3 prostate -36.3%
inactive: SNB-75 CNS 15% | SNB-19 CNS 56.1% | UACC-62 melanoma 80.7% | SK-MEL-28 melanoma 77.4%
